Hits are enriched below; roughly 11% of the tested compounds scored in any of these assays.
HPGD block: qHTS Assay for Inhibitors of HPGD (15-Hydroxyprostaglandin Dehydrogenase). purified HPGD, NADH fluorescence kinetic, PGE2 substrate. AID 894, 2007. actives 4.3% (n = 150,000). Potency, µM, for the others: top-dose activity change, negative = inhibition, usual class: inhibitors; further: potency means the concentration at half of the fitted maximal effect
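20 nM HPGD preincubated 15 min at room temperature with compound in 50 mM Tris-HCl pH 8, 0.01% Tween 20. Started with 1 mM NAD+ and 30 uM prostaglandin E2; NADH fluorescence (360/450 nm) read 5 times over 30-s intervals, last minus first.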
ALDH1A1 inh: qHTS Assay for Inhibitors of Aldehyde Dehydrogenase 1 (ALDH1A1) | Aldehyde dehydrogenase 1A1 (Homo sapiens), P00352 | Purified ALDH1A1, NADH fluorescence, propionaldehyde substrate | Potency, µM (highest dose often 75.3 µM), inactives show at the top dose activity, negative = inhibition, usual class: inhibitors | actives 7.3% (n = 220,000);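 further: potency means the concentration at half of the fitted maximal effect; plate controls were no enzyme wells and a reference inhibitor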
Target sequence (P00352 whole entry, looked up): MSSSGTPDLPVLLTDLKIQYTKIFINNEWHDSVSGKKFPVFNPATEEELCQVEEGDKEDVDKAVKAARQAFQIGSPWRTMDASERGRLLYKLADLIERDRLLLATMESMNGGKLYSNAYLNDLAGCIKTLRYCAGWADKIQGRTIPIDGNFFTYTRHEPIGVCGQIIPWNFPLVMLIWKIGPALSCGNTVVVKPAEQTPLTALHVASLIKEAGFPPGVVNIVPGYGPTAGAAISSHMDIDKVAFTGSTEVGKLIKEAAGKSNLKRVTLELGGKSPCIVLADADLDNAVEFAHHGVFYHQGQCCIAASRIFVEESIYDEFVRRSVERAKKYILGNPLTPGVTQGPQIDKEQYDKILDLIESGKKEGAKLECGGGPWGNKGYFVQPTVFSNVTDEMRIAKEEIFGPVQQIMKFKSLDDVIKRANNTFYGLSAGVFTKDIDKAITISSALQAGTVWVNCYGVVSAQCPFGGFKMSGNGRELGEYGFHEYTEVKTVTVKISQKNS
IMPase cell inh: qHTS Assay for Identifying the Cell-Membrane Permeable IMPase Inhibitors; Inositol monophosphatase 1 (Rattus norvegicus), P97697; CHO-M1 cells, IP1 accumulation, HTRF TR-FRET ratio; inhibition (IP1 accumulation), % at 46.1 µM; 120,000 tested, under 10 active; AID 901, 2007; active means well fitted curve in the direction sought with a large enough effect in the signal ratio, not every such curve was filed as active; inconclusive means small, poorly fitted or top-dose-only effect, or a change in a side signal; inactive means no such curve, though single readings can be large or run the other way; the % refers to the signal ratio;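 further: cells stimulated with carbachol in lithium chloride buffer; plate controls were DMSO basal wells for no effect and reference inhibitor wells for full effect; higher means more IMPase inhibition seen as more IP1 and lower FRET ratio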
Target sequence (P97697 whole entry, looked up): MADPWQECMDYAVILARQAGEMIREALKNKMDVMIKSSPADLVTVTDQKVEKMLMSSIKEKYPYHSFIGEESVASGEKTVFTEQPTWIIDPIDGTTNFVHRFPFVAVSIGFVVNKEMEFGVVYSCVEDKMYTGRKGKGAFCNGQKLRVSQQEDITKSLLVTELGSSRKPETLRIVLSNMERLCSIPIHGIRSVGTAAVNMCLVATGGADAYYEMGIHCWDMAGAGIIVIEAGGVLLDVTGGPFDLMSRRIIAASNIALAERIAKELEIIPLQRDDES
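Carbachol-driven Gq signalling in CHO-M1 cells (2000/well) generates IP1. Compounds that block IMPase raise IP1 and so reduce the FRET signal from Eu-anti-IP1 and d2-IP1 after a 10 min room-temperature lysis.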
PNC assembly inh: High Content Assay for Compounds that inhibit the Assembly of the Perinucleolar Compartment; PC3M PTB-GFP, PNC prevalence imaging, 16 h; stronger effect = lower value; activity change (PNC), negative = inhibition, % at 10 µM; actives 3.1% (n = 140,000);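 active means readout at or below -70, meaning at least 70% loss of cells showing the perinucleolar compartment, a nuclear body marking cancer cells; inconclusive means readout between -30 and a set limit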;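 further: plate controls were DMSO wells for no effect and camptothecin positive control wells for full effect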
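Read-out is percentage of cells bearing a perinucleolar compartment, from automated 20x imaging of fixed, Hoechst-stained PC3M PTB-GFP cells. Cells were seeded 4 h, then exposed 16 h to compound (23 nl of library stock) in duplicate plates.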
IMPase Li inh: qHTS Assay for Identifying the Cell-Membrane Permeable IMPase Inhibitors: Potentiation with Lithium | CHO-M1 cells, IP1 TR-FRET (IP-One), carbachol + lithium | Potency, µM (titrated, usually from 59.4 µM), for inactives: at the top dose activity, negative = IMPase inhibition, hits mostly inhibitors | actives 0.35% (n = 210,000) | AID 1457, 2008; active means well fitted inhibition curve with a large enough effect; inconclusive means small, poorly fitted or top-dose-only effect; inactive means no such curve, though single readings can be large or run the other way;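 further: IP1 builds up when IMPase is blocked and the TR-FRET signal falls; potency means the concentration at half of the fitted maximal effect; plate controls were basal vehicle for no effect and high inhibitor control for full effect; nearly all actives have a fitted effect of over 50% in size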
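IP1 accumulation measured by competitive TR-FRET in lysed CHO-M1 cells after 30 min compound exposure at 37C, with a small lithium addition to potentiate weak responses. Hill-equation AC50 from ratio and donor-channel data.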
Starred values were filed as active, the others as inactive; ? = inconclusive; . = no result given; [ ] = another dose, or the depositor's remark. Unless noted, the call rests on the fitted dose curve; in most records, active means well fitted inhibition curve with a large enough effect (not every such curve was filed as active); inconclusive means small, poorly fitted or top-dose-only effect, or another doubt; inactive means no such curve, though single readings can be large or run the other way. Unless noted, on the % scale 0 is the no-effect control and ±100 the full control effect.

SMILES	HPGD block	ALDH1A1 inh	IMPase cell inh	PNC assembly inh	IMPase Li inh
COc1cc(Cl)c(C)cc1NC(=O)CSc1ccccc1	-11.0%	?	.	-125.2*	14.5%
CCn1cc(C(=O)NCc2ccc3c(c2)OCO3)c(=O)c2cc(F)c(N3CCN(C(=O)c4ccco4)CC3)cc21	?	?	8.2	-13.0	5.2%[38.3 µM]
CCN(CC)CCCNC(=S)N1CCn2c(nc3ccccc32)C1	-13.4%	6.6%	.	-116.4*	20.4%
NC1=NC(=O)CC(C(=O)Nc2cccc3ccccc23)S1 (configuration not stated)	.	-12.8%	.	.	-1.9%
O=C(CC1CCCC1)Nc1ccc2c(c1)CCC2	14.1µM*	3.7%	-2.6	62.8	-3.6%[38.3 µM]
O=C(c1ccco1)N1CCN(c2ncnc3c2nnn3Cc2ccccc2Cl)CC1	35.5µM*	?	2.1	347.2	14.0%
COc1cccc(-n2nnnc2S(C)(=O)=O)c1	20µM*	1.26µM*	8.5	?	27.8%[38.3 µM]
O=c1ccc2cc3c([nH]c4ccc(Br)cc43)oc-2c1O	15.8µM*	7.94µM*	5.6	2.4	12.8%[38.3 µM]
Cc1ccc(-n2c3c(cc(C(=O)Nc4ccccc4C(N)=O)c2=O)C(=O)CC(C)(C)C3)cc1	.	.	-0.6	.	.
Cc1cccc(NC(=O)C2C3C=CC(C4CC34)C2C(=O)O)c1 (configuration not stated)	-21.3%	-7.5%	28.9	-118.8*	13.6%
CC(NCc1ccc(-c2ccccc2)cc1)C(O)c1ccccc1 (configuration not stated)	-5.3%	?	.	-118.2*	1.3%
COc1cc(/C=C(\NC(=O)c2ccccc2)C(=O)Nc2cccc(O)c2)c([N+](=O)[O-])cc1OC	-8.4%	-13.2%	1.5	13.3	1.9%[38.3 µM]
Cc1cc2cc(CNC(=O)c3ccc(S(=O)(=O)N(C)C)cc3)ccc2n1C	0.4%	-10.6%	?	-26.2	27.6%[38.3 µM]
COC(=O)C1=C(C)OC(N)=C(C#N)C1c1cc2cccc(C)c2nc1Cl (configuration not stated)	.	28.2µM*	.	.	10.1%
COc1cccc(NC(=O)C2CC(=O)N(c3ccc(Br)cc3)C2)c1 (configuration not stated)	.	.	1.5	.	.
COc1ccc(CCn2c(=O)[nH]c3cc(C(=O)NCCc4ccccc4)ccc3c2=O)cc1OC	-0.3%	13.7%	-5.4	?	10.3%[38.3 µM]
CN[C@@H]1[C@H](O[C@@H]2O[C@H](C)[C@@](O)(CO)[C@H]2O[C@H]2[C@H](O)[C@H](O)[C@H](N=C(N)N)[C@@H](O)[C@@H]2N=C(N)N)O[C@@H](CO)[C@H](O)[C@H]1O	-0.2%	10µM*	.	.	0.6%
Cc1cc2c(nc1C)CCCN2CC(O)CN1CCCc2nc(C)c(C)cc21	.	10.7%[13.5 µM]	.	.	.
C=CCn1c(-c2csc(-c3ccccc3)n2)n[nH]c1=S	?	0.112µM*	?	1.4	?
CC(=O)N1CCN(C2=NC(=O)C(=C3CCCCC3)S2)CC1	-8.9%	12.6µM*	1.5	-100.0*	1.6%
CC1CC(C)CN(C(=O)c2ccc(NC(=O)c3ccc(=O)[nH]c3)cc2)C1 (configuration not stated)	7.94µM*	-6.3%	.	21.0	-2.9%
CCCn1nc(C(=O)NCc2ccccn2)c2ccccc2c1=O	-3.6%	10µM*	-2.7	14.8	18.5%[38.3 µM]
O=c1c(-c2ccco2)[n+]([O-])c2ccccc2n1OCc1ccccn1	-18.6%	10µM*	12.1	-16.6	29.1%[38.3 µM]
O=[N+]([O-])c1ccc(-c2csc(Nc3ccccc3)[n+]2Cc2ccccc2)cc1	-20.7%	31.6µM*	23.0	10.6	11.3%
COC(=O)C1C(=O)C2=C(CC1C)NC(C)=C(C(=O)OC(C)C)C2c1ccc(C)o1 (configuration not stated)	-5.7%	-13.4%	-4.0	?	31.4%[38.3 µM]
SMILES	HPGD block	ALDH1A1 inh	IMPase cell inh	PNC assembly inh	IMPase Li inh
O=C1N=C(N2CCc3ccccc3C2)S/C1=C\c1cccc(O)c1	5.01µM*	2.51µM*	.	6.5	14.8%
CCOC(=O)[C@]1(C(NC(=O)OC)c2ccccc2)CCCC1=O (some centres not stated)	.	-2.3%[13.5 µM]	.	.	.
CCCC[C@H]1C[C@@H]1[C@@H]1N(P(=O)(c2ccccc2)c2ccccc2)[C@](CO)(c2ccccc2)CC12CC2	-15.3%	-8.0%	.	.	19.1%
O=C(NCc1ccc2c(c1)OCO2)C1CCN(S(=O)(=O)N2CCOCC2)CC1	-19.6%	?	.	67.9	1.9%
CC(=O)c1cccc(NC(=O)C2CCCCC2)c1	-11.9%	8.91µM*	-0.2	2.7	21.3%[38.3 µM]
CC(C)(C)c1ccc(C(=O)Nc2ccc(-c3nc4cc(Cl)ccc4o3)cc2)cc1	.	.	-12.1	.	.
CCc1nn2cc(C(=O)c3cc(C)ccc3O)cnc2c1-c1ccc(F)cc1	15.8µM*	?	-3.0	?	5.5%
Cc1ccc(-c2noc(CSc3nnc(Cc4ccccc4)n3-c3cccc(C)c3)n2)cc1	-12.6%	-10.8%	22.0	?	39.0%[38.3 µM]
COc1ccc(/C=C/C(=O)NC2=NCCS2)cc1OC	.	?	.	.	6.6%
NCC[C@H](O)C(=O)N[C@H]1C[C@@H](N)[C@@H](O[C@H]2O[C@@H](CN)[C@@H](O)[C@@H](O)[C@@H]2O)[C@@H](O)[C@@H]1O[C@H]1O[C@@H](CO)[C@@H](O)[C@@H](N)[C@@H]1O	4.1%	8.4%[20.9 µM]	1.0[20.6 µM]	.	-2.5%
COc1cccc(-c2nnc3n2N=C(c2cc(OC)ccc2OC)CS3)c1	28.2µM*	-5.7%	4.8	-1.1	16.9%[38.3 µM]
COc1ccc(N2C(=O)C3[C@@H](C2=O)C2(Cl)C(Cl)=C(Cl)C3(Cl)C2(OC)OC)cc1 (some centres not stated)	-8.6%	14.6%	13.7	46.2	-4.8%
Cc1nc(NCC2CCCO2)c2nnn(Cc3c(F)cccc3Cl)c2n1 (configuration not stated)	.	?	.	.	1.9%
CCn1cc(CNC(=S)Nc2cccc(Cl)c2C)cn1	.	?	.	.	-5.2%
CCOC(=O)c1sc(=S)n(-c2cc(F)ccc2F)c1N	25.1µM*	20µM*	-3.7	-6.4	-8.6%[38.3 µM]
O=C(NCCCO)/C(=C\c1cn(-c2ccccc2)nc1-c1cccnc1)NC(=O)c1ccccc1	4.2%	1.78µM*	.	-11.6	-10.0%
CCOc1ccc(NC(=S)Nc2cccnc2)cc1	.	?	.	.	4.9%
Cc1ccc(C(=O)N/N=C/c2cn(Cc3ccccc3)c3ccccc23)cn1	.	12.6µM*	.	.	.
COc1ccc2c(Cl)c(C(=O)N/N=C3\CCCC(=O)C3)sc2c1	.	4.47µM*	.	.	-14.8%
CC(C)CN1CC[C@@]2(CCCN(C(=O)c3ccco3)C2)C1	-4.5%	0.447µM*	.	.	7.1%
COc1ccc(-c2nc3c(c4c2C[C@H](c2ccccc2)OC4)CN(C(=O)N[C@@H](C)c2ccccc2)CC3)c(C)c1	-13.5%	3.55µM*	.	.	2.8%
CC(C)c1ccc(NC(=S)NC2CCN(Cc3ccccc3)CC2)cc1	-3.3%	?	-2.5	79.9	0.9%

Assay outcomes: PubChem, National Center for Advancing Translational Sciences (NCATS)
